From ChEMBL document CHEMBL3988442, “University of Dundee, Small-Polar-MMV Screening Library” (2021) come the findings set out here.

The whole screen tested about 66,000 compounds, of which about 960 (1.5%) showed an effect of 50% or more. Only a selection was taken, and strong results are over-represented in it overall.

The test deals with Trypanosoma brucei. Description: Trypanosoma brucei 72 hour study. The class given is functional, organism-based. Also noted: scale not given: in the data most compounds retested in dose-response had high values.

As for `O=C(O)C(F)(F)F.O=C(O)C(F)(F)F.c1cnc(N2CCO[C@H]3CN(CC4CCOCC4)C[C@H]32)nc1`, under “30.3 µM, […]”, the “Percent Effect” value is -91.37%.
For `O=C(O)C(F)(F)F.c1cc(CN2CC[C@@H]3CN(c4cnccn4)C[C@@H]3C2)ccn1`, the “Percent Effect” value (30.3 µM, […]) is on record as -4.355%.
Same read-out and setting: with `COc1cc(CNC(C)Cn2ccnc2)cc2c1OCCO2` (configuration not stated) the figure was -9.51%; with `COc1cc(CNCC(O)c2ccccc2F)cc2c1OCO2` (configuration not stated), 55.14%.
As for `COc1cc(CNC(C)Cn2cccn2)cc2c1OCCO2.Cl` (configuration not stated), the “Percent Effect” value reads like this: (30.3 µM, […]) -12.29%; (10 mM, 10 mM as filed; unlikely as a test dose) -15.19%.
In the case of `COc1cc(CNCC(O)c2ccc(F)cc2F)cc2c1OCO2` (configuration not stated), the “Percent Effect” value (30.3 µM, […]) amounted to 68.01%.
The same measure, in the same setting: then `Cc1nc(CN2CCN3C[C@H](Oc4cncnc4)C[C@H]3C2)cs1.O=C(O)C(F)(F)F.O=C(O)C(F)(F)F`, with -64.45%; and `Cc1cnc(N2CC3(CCN(Cc4cccnc4)C3)C2)nc1.O=C(O)C(F)(F)F.O=C(O)C(F)(F)F`, with -6.103%.
Same read-out and setting: with `O=C(O)C(F)(F)F.O=C(O)C(F)(F)F.c1cnc(N2CCN3C[C@H](Oc4cncnc4)C[C@H]3C2)nc1` the figure was -14.25%.
For the molecule `CCN1CCc2c(cccc2NC(=O)CN(C)C2CCSC2)C1` (configuration not stated), the “Percent Effect” value (30 µM, 30.03 µM) is given as -20.21%.
On to `O=C(O)C(F)(F)F.c1cncc(CN2C[C@H]3CCC[C@@H](CNc4cnccn4)[C@H]3C2)c1`, for which, where the note is “30.3 µM, […]”, the “Percent Effect” value is -2.256%.
As for `Cc1ccc(CN2CC[C@]3(C[C@H](OCc4ccccn4)CO3)C2)o1.O=C(O)C(F)(F)F.O=C(O)C(F)(F)F`, under “30 µM, 30.03 µM”, the “Percent Effect” value is reported as 4.871%.
Consider `O=C(c1cc2cc(F)ccc2[nH]1)N1CCC(Nc2ccc(F)cc2)CC1`, for which, under “30.3 µM, […]”, the “Percent Effect” value amounted to 86.11%.
Same read-out and setting: with `O=C(Cc1c[nH]c2ccccc12)N1CCC(Nc2ccccc2)CC1` the figure was -16.2%.
`O=C(c1ccc2c(c1)COC2)N1CCC(Nc2ccccc2)CC1`: the “Percent Effect” value (30 µM, 30.03 µM) turned out to be 15.22%.
Regarding `O=C(O)C(F)(F)F.O=C(O)C(F)(F)F.O=C(O)C(F)(F)F.c1cc(CN2CCO[C@H]3[C@H](OCCN4CCCC4)CC[C@@H]32)ccn1`, for the setting “30.3 µM, […]”, the “Percent Effect” value is -7.413%.
Take `C[C@H]1C[C@H]2CN(Cc3ccccn3)CC[C@@H]2O1.O=C(O)C(F)(F)F.O=C(O)C(F)(F)F`: the “Percent Effect” value (30 µM, 30.03 µM) is recorded as -2.942%.
Regarding `CCOCCN1C[C@@H]2CCCO[C@@H]2[C@H](NC(=O)c2cnoc2C)C1.O=C(O)C(F)(F)F`, the “Percent Effect” value (30.3 µM, […]) is -87.51%.
On to `O=C(c1csc(-c2ncccn2)n1)N1CCN2CCCCC2C1` (configuration not stated), for which the “Percent Effect” value (30 µM, 30.03 µM) is 9.676%.
The same measure, in the same setting: with `O=C(Cc1csc(-c2ncccn2)n1)N1CCN2CCCCC2C1` (configuration not stated) the figure was -4.944%; with `O=C(Cc1ccc(-n2cccn2)cc1)N1CCN2CCCCC2C1` (configuration not stated), 56.58%; with `CCS(=O)(=O)N1CCc2ccc(NC(=O)Nc3cccc(C#N)c3)cc21`, 29.43%.
Turning to `O=C(O)C(F)(F)F.O=C(O)C(F)(F)F.O=C1CC[C@@H]2[C@@H](CCN2Cc2ccccn2)N1CC1CC1`, the “Percent Effect” value (30.3 µM, […]) is 9.459%.
As for `CNC(C)Cc1ccccc1Sc1ccc(O)cc1.Cl` (configuration not stated), the “Percent Effect” value (30 µM, 30.03 µM) is listed as -13.84%.
Still for that read-out and setting: with `CC(N)Cc1ccccc1Sc1ccc(O)cc1.CC(N)Cc1ccccc1Sc1ccc(O)cc1.O=C(O)C(=O)O` (configuration not stated) the figure was 73.02%.
As for `CC(N)Cc1ccccc1Sc1ccccc1.O=C(O)/C=C\C(=O)O` (configuration not stated), the “Percent Effect” value (30 µM, 30.03 µM) was 99.41%.
On the same count and under the same terms, then `O=C(O)C(F)(F)F.O=C(O)C(F)(F)F.c1cncc(O[C@H]2CC[C@H]3[C@H]2OCCN3C2CCCC2)c1`, with -21.55%.
As to `CN(C)[C@@H]1CN(C(=O)Cc2cccs2)[C@@H]2CCCO[C@H]12.O=C(O)C(F)(F)F`, the “Percent Effect” value (30.3 µM, […]) was -91.09%.
Same read-out and setting: with `COCCN1CC[C@]2(CN(Cc3cccnc3)C[C@H]2C)C1=O.O=C(O)C(F)(F)F.O=C(O)C(F)(F)F` the figure was -47.24%; with `CN1C(Cn2cccn2)C[C@@H]2CN(Cc3cccnc3)CC[C@@H]21.O=C(O)C(F)(F)F.O=C(O)C(F)(F)F.O=C(O)C(F)(F)F.O=C(O)C(F)(F)F` (some centres not stated), -14.63%.
Still for that read-out and setting: then `COCCN1CCO[C@@H]2CN(S(=O)(=O)c3cccnc3)C[C@@H]2C1.O=C(O)C(F)(F)F.O=C(O)C(F)(F)F`, with -14.72%.
